In PubChem BioAssay:
Records with an inconclusive call do not appear. The source made the active and inactive calls.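 How the source made its calls, unless noted: active means efflux inhibition above 0.42, the validation set average plus 4 SD; inconclusive means no clear call, values can overlap the other calls; inactive means the rest.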

Key:
[1] = yeast TOR pathway RPL19A-GFP modulators, primary screen, cell-based, S. cerevisiae, multiplex flow cytometry (AID 1862; in the data active means percent of DMSO control GFP below about 86%;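 further: lower values mimic rapamycin by blocking the RPL19A rise seen in DMSO cells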); conditions: S. cerevisiae RPL19A-GFP strain, flow cytometry fluorescence, 3 h; at 10 µM; stronger effect = lower value
[2] = modulators of MEP2-GFP levels in yeast, primary screen, S. cerevisiae, multiplex flow cytometry (AID 1867;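 active means GFP response, as percent of the DMSO control, above the screen-wide mean plus 3 SD, about 139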;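 further: median GFP channel fluorescence of barcode-gated MEP2-GFP cells measured by flow cytometry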); conditions: S. cerevisiae MEP2-GFP strain, 3 h, at 10 µM, stronger effect = higher value, 100% means same as DMSO wells
[3] = modulators of CIT2-GFP expression in yeast, primary screen, S. cerevisiae, GFP fusion, multiplex flow cytometry (AID 1870;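 active means percent response above a set limit, the screen-wide mean plus 3 SD, cut at about 130% in these data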;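 further: barcoded CIT2-GFP strain pooled with four other GFP strains with rapamycin as positive control; median GFP fluorescence per well over plate mean of DMSO wells so 100% = DMSO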); conditions: 3 h, at 10 µM, stronger effect = higher value
[4] = modulators of LAP4-GFP expression in yeast, primary screen, S. cerevisiae, multiplex flow cytometry (AID 1873;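 active means GFP signal, as percent of the solvent control, above the screen mean plus 3 SD, about 149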); conditions: 3 h, at 10 µM, stronger effect = higher value
[5] = modulators of AGP1-GFP expression in yeast TOR pathway, primary screen, cell-based, multiplex flow cytometry, S. cerevisiae (AID 1887;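 active means GFP signal above the screen-wide mean plus 3 SD, that is over about 124.5% of the solvent control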;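 further: AGP1-GFP fusion strain of S. cerevisiae within a five-strain barcoded multiplex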); conditions: 3 h, at 10 µM, stronger effect = higher value
[6] = inhibitors of CD8+ T cell-vesicle binding, pilot screen, LFA-1/ICAM-1 modulator project, MLPCN validation set, flow cytometry (AID 2523;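 active means response below a set limit, under 55% cells CD8-positive and vesicle-bound, and CD8 cells' 90th-percentile brightness under 279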;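 on vesicle binding response: mean PE anti-B7-1 fluorescence of CD8+ cells relative to row control; 100% = QL9-loaded vesicles with DMSO vehicle in the same plate row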); conditions: 2C mouse CD8+ T cells, at 7 µM, stronger effect = lower value; double positive events: measured here: CD8+/vesicle+ event percentage
[7] = molecular target: Integrin beta-1 (Homo sapiens) + Integrin alpha-4 (Homo sapiens) (UniProt P13612+P05556); assay: inhibition of HUTS-21 binding to VLA-4, pilot screen, VLA-4 allosteric modulator project, U937 cells, HUTS-21 mAb, flow cytometry, validation set (AID 2674;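 active means inhibition above 50%, about 3 SD of the validation set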;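 further: antibody binding induced by the VLA-4 ligand LDV present at three times its Kd; 0% = LDV ligand with antibody and no compound and 100% = antibody without LDV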); conditions: HUTS-21 LIBS mAb binding, at 6.7 µM, stronger effect = higher value, binding induced by LDV ligand
[8] = superoxide lowering in aged yeast cells, pilot screen, validation compound set (AID 2706;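 active means superoxide response below 65% of plate, a cut near 3 SD across the whole screen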;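 further: yeast exposed to compound for one week at 30 degrees C before staining; 100% = mean of all compound wells on the same plate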); conditions: S. cerevisiae aging, superoxide DHE fluorescence; at 10 µM; stronger effect = lower value
[9] = molecular target: Beta-adrenergic receptor kinase 1 (Homo sapiens) (UniProt P25098); assay: GRK2 binders displacing RNA aptamer, biochemical, validation, human GRK2, bead flow cytometry (AID 488806;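 active means aptamer binding inhibition above 30%, about 3 SD of noise from non-fluorescent compounds; inactive means inhibition at or below 30%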); conditions: bead-bound GRK2, FAM-aptamer displacement, at 10 µM, stronger effect = higher value
[10] = molecular target: Beta-2 adrenergic receptor (Homo sapiens) (UniProt P07550); assay: beta2AR agonists driving receptor internalization, pilot screen, cell-based, FAP fluorogen, flow cytometry, validation set (AID 504459;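 active means percent response above 42, roughly 3 SD of non-fluorescent test compounds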;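 further: agonist-driven loss of surface beta2AR via internalization measured by FAP dye flow cytometry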); conditions: Am2.2-beta2AR cells, FAP surface receptor flow cytometry; at 10 µM; stronger effect = higher value
[11] = molecular target: AP-2 complex subunit beta (Homo sapiens) (UniProt P63010); assay: inhibitors of arrestin peptide binding to AP2, pilot screen, biochemical, validation set, GST-AP2 beads, flow cytometry (AID 504541;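 active means inhibition above 54%, about 3 SD of non-fluorescent compounds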;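 further: AP2 carries R879A mutation and is captured from E. coli lysate; bead-bound FITC arrestin peptide fluorescence measuring arrestin peptide binding to AP2; 0% = DMSO wells and 100% = excess unlabeled arrestin peptide control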); conditions: FITC arrestin peptide, at 10 µM, stronger effect = higher value, AP2 beta2 appendage fragment, R879A mutant
[12] = yeast V-ATPase proton transport modulators, S. cerevisiae, pHLuorin, HTS validation (AID 504600; in the data active means response above about 15%;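 further: plate controls were DMSO for no effect and reference compound for full effect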); conditions: S. cerevisiae pHLuorin cytosolic pH, at 10 µM, stronger effect = higher value
[13] = tested on: anti-desmoglein-3 scFv antibody binding to human DSG3; assay: inhibitors of anti-DSG3 scFv binding to DSG3, pilot screen, biochemical, validation compound set, bead-based, flow cytometry (AID 588368;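 active means binding below the plate cutoff, the plate median minus 3 SD, with a reading above zero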;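 further: signal is the median channel fluorescence of bead-bound GFP antibody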); conditions: Protein G beads, DSG3-Fc, scFv-GFP binding, at 10 µM, stronger effect = lower value
[14] = inhibitors of fungal efflux pumps CDR1, CDR2, MDR1, pilot screen, validation compound set, multiplex, phenotypic (AID 588506);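 further: Nile Red retained in cells so higher fluorescence means more efflux inhibition; 0 = negative control wells and 1 = enniatin B 25 µM full block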; conditions: S. cerevisiae pump-expressing triplex, Nile Red efflux flow cytometry; at 10 µM; stronger effect = higher value; the pumps come from Candida albicans
[15] = molecular target: ATP-binding cassette sub-family B member 6 (Homo sapiens) (UniProt Q9NP58); assay: ABCB6 transporter inhibitors, pilot screen, K562-ABCB6 cells, flow cytometry, validation set (AID 588550;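 active means inhibition above the screen-wide mean plus 3 SD, about 51%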;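 further: 0% = DMSO wells and 100% = benzethonium chloride 70 µM positive control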); conditions: K562-ABCB6 porphyrin accumulation, 1 h, at 10 µM, stronger effect = higher value
[16] = promoters of myeloid differentiation in arrested cells, primary screen, cell-based, GFP/MAC1 double positive, flow cytometry, validation set (AID 588685;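 active means differentiation response of at least 50%, scaled between solvent and reference control, from cells with both markers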;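 further: compound exposure lasts four days before antibody staining and flow analysis; 0% = DMSO wells and 100% = 5 µM fulvestrant positive control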); conditions: ER-HoxA9 marrow cells, stronger effect = higher value, normalized: vehicle 0, fulvestrant 100

Integrin beta-1 (Homo sapiens) + Integrin alpha-4 (Homo sapiens), sequence (P05556 whole entry, looked up): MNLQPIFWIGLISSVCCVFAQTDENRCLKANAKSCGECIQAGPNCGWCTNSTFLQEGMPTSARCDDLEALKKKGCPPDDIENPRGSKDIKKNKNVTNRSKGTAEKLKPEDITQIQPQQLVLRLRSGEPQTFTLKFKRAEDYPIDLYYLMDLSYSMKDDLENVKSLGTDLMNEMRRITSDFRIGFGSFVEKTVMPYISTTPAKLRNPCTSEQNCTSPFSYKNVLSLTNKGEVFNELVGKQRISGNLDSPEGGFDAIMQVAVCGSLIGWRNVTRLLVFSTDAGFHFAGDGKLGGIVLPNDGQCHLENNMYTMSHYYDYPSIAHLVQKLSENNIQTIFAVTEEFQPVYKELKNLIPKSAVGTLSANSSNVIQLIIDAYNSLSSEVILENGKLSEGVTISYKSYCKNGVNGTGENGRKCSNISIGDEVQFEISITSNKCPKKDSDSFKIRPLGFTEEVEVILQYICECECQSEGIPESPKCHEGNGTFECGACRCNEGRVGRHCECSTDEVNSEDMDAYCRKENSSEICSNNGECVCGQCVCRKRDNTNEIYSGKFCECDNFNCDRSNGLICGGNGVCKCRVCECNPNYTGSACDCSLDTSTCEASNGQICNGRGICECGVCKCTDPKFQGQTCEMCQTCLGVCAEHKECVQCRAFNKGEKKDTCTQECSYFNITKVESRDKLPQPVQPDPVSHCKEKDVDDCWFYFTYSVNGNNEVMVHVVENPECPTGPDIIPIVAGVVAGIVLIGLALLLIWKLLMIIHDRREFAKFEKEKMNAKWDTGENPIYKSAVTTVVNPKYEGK
Integrin beta-1 (Homo sapiens) + Integrin alpha-4 (Homo sapiens), sequence (P13612 whole entry, looked up): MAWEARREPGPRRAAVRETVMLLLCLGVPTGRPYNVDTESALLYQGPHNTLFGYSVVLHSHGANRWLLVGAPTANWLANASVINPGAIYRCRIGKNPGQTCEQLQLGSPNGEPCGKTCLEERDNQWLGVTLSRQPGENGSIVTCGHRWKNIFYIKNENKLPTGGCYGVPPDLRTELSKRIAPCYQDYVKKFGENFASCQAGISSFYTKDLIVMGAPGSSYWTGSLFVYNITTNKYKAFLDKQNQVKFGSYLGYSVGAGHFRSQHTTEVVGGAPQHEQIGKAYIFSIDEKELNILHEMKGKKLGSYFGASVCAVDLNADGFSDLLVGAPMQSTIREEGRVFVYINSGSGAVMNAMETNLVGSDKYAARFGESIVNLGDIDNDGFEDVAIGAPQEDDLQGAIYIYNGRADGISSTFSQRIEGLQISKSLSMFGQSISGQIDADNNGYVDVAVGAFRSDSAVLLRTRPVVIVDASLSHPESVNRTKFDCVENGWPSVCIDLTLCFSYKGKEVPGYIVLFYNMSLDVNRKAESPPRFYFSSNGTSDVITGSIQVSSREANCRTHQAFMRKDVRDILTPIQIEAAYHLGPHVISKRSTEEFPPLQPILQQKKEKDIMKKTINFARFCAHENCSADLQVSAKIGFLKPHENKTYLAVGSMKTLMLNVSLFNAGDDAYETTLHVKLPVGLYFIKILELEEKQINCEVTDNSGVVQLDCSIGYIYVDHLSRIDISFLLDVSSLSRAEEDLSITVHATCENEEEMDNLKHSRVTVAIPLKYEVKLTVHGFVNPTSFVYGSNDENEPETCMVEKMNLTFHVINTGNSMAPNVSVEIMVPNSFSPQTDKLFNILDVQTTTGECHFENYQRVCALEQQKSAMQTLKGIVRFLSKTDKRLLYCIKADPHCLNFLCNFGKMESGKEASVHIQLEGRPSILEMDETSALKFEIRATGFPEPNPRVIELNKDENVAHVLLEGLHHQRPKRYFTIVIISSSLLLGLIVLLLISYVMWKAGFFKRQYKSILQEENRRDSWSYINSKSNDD
ATP-binding cassette sub-family B member 6 (Homo sapiens), sequence (Q9NP58 whole entry, looked up): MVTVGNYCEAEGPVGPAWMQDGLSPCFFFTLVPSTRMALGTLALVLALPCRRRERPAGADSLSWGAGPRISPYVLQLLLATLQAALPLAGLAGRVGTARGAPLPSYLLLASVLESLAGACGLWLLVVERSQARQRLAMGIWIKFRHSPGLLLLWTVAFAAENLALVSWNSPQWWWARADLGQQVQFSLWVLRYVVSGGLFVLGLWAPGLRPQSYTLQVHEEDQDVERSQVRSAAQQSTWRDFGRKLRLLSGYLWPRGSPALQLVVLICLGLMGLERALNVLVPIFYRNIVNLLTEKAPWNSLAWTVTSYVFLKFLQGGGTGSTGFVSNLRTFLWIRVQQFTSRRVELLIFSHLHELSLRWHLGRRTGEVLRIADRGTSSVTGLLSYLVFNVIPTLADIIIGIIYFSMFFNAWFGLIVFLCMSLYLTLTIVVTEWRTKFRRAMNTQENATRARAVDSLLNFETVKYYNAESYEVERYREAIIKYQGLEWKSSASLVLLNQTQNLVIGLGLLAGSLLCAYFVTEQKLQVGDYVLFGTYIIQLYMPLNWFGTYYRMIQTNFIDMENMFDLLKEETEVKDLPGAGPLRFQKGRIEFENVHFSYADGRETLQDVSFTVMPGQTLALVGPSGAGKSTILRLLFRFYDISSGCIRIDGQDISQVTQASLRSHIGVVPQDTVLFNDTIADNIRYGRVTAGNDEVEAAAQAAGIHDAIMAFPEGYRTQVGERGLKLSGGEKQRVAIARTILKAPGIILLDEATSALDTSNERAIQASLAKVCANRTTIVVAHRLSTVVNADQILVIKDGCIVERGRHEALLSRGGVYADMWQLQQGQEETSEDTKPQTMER
AP-2 complex subunit beta (Homo sapiens), sequence (P63010 whole entry, looked up, the tested form may be a part, one chain of several): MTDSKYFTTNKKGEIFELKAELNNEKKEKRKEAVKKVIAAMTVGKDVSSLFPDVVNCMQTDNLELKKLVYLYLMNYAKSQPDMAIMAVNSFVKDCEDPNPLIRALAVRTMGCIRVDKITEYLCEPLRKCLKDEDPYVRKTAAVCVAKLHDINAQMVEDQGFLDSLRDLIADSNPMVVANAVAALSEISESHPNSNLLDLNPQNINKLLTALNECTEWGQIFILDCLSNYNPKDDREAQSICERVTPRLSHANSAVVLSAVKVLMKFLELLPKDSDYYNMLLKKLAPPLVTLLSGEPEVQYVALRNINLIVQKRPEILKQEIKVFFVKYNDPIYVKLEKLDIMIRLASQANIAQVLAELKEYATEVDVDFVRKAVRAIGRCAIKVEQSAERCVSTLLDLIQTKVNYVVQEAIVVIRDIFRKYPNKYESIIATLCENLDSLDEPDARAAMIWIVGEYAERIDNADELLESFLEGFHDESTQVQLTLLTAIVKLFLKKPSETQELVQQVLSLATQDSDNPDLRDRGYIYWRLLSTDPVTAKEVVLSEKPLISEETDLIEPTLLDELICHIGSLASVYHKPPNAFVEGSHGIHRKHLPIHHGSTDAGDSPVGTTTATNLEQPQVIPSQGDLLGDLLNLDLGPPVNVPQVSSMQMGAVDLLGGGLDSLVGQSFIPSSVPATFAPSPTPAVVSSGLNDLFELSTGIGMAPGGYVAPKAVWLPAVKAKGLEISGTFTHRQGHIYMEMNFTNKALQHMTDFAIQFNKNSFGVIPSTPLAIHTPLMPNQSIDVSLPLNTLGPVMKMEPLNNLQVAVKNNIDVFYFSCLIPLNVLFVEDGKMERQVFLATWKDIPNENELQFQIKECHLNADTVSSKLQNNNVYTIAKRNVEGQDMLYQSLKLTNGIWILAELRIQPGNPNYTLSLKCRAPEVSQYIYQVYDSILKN
Beta-2 adrenergic receptor (Homo sapiens), sequence (P07550 whole entry, looked up): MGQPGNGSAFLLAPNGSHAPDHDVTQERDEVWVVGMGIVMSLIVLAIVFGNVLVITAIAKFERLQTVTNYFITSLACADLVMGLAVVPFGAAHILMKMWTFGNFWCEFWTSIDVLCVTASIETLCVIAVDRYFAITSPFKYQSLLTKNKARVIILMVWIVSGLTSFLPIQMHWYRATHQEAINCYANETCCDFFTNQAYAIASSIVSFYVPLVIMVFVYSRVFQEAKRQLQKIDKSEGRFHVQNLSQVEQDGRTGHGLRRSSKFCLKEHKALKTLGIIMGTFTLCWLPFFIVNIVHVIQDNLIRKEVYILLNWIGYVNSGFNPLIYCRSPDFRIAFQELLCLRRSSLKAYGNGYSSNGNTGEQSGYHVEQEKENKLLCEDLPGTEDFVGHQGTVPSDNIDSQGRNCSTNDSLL
Beta-adrenergic receptor kinase 1 (Homo sapiens), sequence (P25098 whole entry, looked up): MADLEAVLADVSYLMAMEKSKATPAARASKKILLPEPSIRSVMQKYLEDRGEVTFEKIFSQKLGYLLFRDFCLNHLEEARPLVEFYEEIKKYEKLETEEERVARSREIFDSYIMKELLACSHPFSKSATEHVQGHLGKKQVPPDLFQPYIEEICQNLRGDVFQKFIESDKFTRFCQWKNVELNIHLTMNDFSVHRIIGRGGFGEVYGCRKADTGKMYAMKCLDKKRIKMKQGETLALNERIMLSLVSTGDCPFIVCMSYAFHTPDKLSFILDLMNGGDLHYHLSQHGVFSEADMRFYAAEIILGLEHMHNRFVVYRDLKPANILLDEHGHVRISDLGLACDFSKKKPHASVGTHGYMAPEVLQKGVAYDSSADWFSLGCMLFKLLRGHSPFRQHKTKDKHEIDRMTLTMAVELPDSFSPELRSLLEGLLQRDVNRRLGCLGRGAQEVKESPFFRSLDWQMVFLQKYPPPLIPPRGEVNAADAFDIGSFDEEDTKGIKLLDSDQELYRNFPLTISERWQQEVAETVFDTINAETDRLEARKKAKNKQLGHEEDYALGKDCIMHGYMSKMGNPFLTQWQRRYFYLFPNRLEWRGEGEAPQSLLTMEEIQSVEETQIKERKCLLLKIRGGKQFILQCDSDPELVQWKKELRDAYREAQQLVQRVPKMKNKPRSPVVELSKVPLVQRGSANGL

SMILES | percent of DMSO control GFP [1] | GFP response vs DMSO [2] | percent response of DMSO control [3] | GFP response vs DMSO [4] | GFP response, % of DMSO [5] | double positive events [6] | vesicle binding response [6] | inhibition [7] | superoxide response (% of plate) [8] | aptamer binding inhibition [9] | response [10] | inhibition [11] | response [12] | binding (% of control) [13] | efflux inhibition (fraction of control) [14] | inhibition [15] | differentiation response [16]
CCNC(=S)N1CCN(CCN2C(=O)c3cccc4cccc(c34)C2=O)CC1 | 103% (inactive) | 97.7% (inactive) | 106% (inactive) | 95.9% (inactive) | 107% (inactive) | 63.5% | 143% (inactive) | -26.6% (inactive) | 96.9% (inactive) | 0% (inactive) | -20.5% (inactive) | -15.4% (inactive) | 1.54% (inactive) | 104% (inactive) | -0.195 (inactive) | -13% (inactive) | -8.96% (inactive)
Cc1nc(NCc2ccco2)c(C#N)c2c1COC(C)(C)C2 | 102% (inactive) | 98.7% (inactive) | 96.5% (inactive) | 102% (inactive) | 92.4% (inactive) | 57.7% | 99.2% (inactive) | -9.13% (inactive) | 123% (inactive) | 4% (inactive) | 7.11% (inactive) | -2% (inactive) | 12% (inactive) | 98.8% (inactive) | -0.31 (inactive) | 15% (inactive) | -1.65% (inactive)
CCCCCC#CCC#CCC#CCC#CCCCC(=O)O | 106% (inactive) | 108% (inactive) | 103% (inactive) | 106% (inactive) | 116% (inactive) | 62.5% | 208% (inactive) | -3.67% (inactive) | 123% (inactive) | 62% (active) | -11.7% (inactive) | 26.9% (inactive) | 4.4% (inactive) | 90.5% (inactive) | 0.04 (inactive) | 2% (inactive) | -10.9% (inactive)
O=C(CS(=O)(=O)c1ccccc1)c1ccc2c(c1)OCCO2 | 99.7% (inactive) | 103% (inactive) | 100% (inactive) | 112% (inactive) | 113% (inactive) | 57.1% | 194% (inactive) | -9.63% (inactive) | 98.2% (inactive) | 4% (inactive) | -29.9% (inactive) | -15.5% (inactive) | -0.24% (inactive) | 103% (inactive) | 0.12 (inactive) | 5% (inactive) | -1.05% (inactive)
O=C(CC1SC(=O)NC1=O)Nc1ccc(Cl)cc1 (stereo not drawn) | 101% (inactive) | 104% (inactive) | 108% (inactive) | 98% (inactive) | 108% (inactive) | 65.3% | 193% (inactive) | 6.95% (inactive) | 116% (inactive) | -1% (inactive) | 2.95% (inactive) | 1.72% (inactive) | 1.59% (inactive) | 100% (inactive) | -0.205 (inactive) | -3% (inactive) | -16.3% (inactive)
NC(N)=NC(=O)Cc1c(Cl)cccc1Cl | 103% (inactive) | 110% (inactive) | 97.8% (inactive) | 99.9% (inactive) | 101% (inactive) | 64.6% | 197% (inactive) | -4.6% (inactive) | 109% (inactive) | -1% (inactive) | -1.1% (inactive) | 18% (inactive) | -2.92% (inactive) | 98.2% (inactive) | -0.01 (inactive) | 18% (inactive) | -2.69% (inactive)
CC12CC(c3ccccc3O1)C(C(=O)N1CCOCC1)C(=O)N2 (stereo not drawn) | 100% (inactive) | 103% (inactive) | 101% (inactive) | 85.2% (inactive) | 101% (inactive) | 60.3% | 53.4% (inactive) | 2.55% (inactive) | 107% (inactive) | 6% (inactive) | 6.73% (inactive) | -22.1% (inactive) | 0.44% (inactive) | 103% (inactive) | -0.34 (inactive) | 8% (inactive) | -1.88% (inactive)
NC(=O)N1c2ccccc2CC(=O)c2ccccc21 | 103% (inactive) | 102% (inactive) | 102% (inactive) | 92.6% (inactive) | 102% (inactive) | 64.1% | 200% (inactive) | 6.95% (inactive) | 106% (inactive) | 2% (inactive) | 0.79% (inactive) | -3.95% (inactive) | -2.65% (inactive) | 97.3% (inactive) | -0.14 (inactive) | 2% (inactive) | -6.03% (inactive)
NC(=O)[C@@H]1[C@@H]2C(=O)N(c3ccc(F)cc3)C(=O)[C@@H]2[C@H]2C=Cc3ccccc3N21 | 104% (inactive) | 105% (inactive) | 112% (inactive) | 100% (inactive) | 102% (inactive) | 63% | 126% (inactive) | -80.5% (inactive) | 103% (inactive) | 6% (inactive) | 4.67% (inactive) | -25.9% (inactive) | -0.45% (inactive) | 104% (inactive) | -0.12 (inactive) | -37% (inactive) | 3.45% (inactive)
